# From the supplement of paper PMC11732987, “Enantioselective OTUD7B fragment discovery through chemoproteomics screening and high-throughput optimisation” (Communications Chemistry, 2025)
# A number with no mark means an inactive call.
# Columns and labels:
# Assay in all cases: log2 ratio of Biotin-Ahx-Ub-VS probe labelling (fragment/DMSO); higher = less target engagement (more negative = stronger competition), active = hit call of the paper (q ≤ 0.05, log2 ratio ≤ -1)
# Conditions in all cases: compound concentration: 200 uM; treatment time: 3 h
# ALG13 = molecular target: T1, ALG13 (UniProt Q9NP73)
# T1 sequence (whole entry): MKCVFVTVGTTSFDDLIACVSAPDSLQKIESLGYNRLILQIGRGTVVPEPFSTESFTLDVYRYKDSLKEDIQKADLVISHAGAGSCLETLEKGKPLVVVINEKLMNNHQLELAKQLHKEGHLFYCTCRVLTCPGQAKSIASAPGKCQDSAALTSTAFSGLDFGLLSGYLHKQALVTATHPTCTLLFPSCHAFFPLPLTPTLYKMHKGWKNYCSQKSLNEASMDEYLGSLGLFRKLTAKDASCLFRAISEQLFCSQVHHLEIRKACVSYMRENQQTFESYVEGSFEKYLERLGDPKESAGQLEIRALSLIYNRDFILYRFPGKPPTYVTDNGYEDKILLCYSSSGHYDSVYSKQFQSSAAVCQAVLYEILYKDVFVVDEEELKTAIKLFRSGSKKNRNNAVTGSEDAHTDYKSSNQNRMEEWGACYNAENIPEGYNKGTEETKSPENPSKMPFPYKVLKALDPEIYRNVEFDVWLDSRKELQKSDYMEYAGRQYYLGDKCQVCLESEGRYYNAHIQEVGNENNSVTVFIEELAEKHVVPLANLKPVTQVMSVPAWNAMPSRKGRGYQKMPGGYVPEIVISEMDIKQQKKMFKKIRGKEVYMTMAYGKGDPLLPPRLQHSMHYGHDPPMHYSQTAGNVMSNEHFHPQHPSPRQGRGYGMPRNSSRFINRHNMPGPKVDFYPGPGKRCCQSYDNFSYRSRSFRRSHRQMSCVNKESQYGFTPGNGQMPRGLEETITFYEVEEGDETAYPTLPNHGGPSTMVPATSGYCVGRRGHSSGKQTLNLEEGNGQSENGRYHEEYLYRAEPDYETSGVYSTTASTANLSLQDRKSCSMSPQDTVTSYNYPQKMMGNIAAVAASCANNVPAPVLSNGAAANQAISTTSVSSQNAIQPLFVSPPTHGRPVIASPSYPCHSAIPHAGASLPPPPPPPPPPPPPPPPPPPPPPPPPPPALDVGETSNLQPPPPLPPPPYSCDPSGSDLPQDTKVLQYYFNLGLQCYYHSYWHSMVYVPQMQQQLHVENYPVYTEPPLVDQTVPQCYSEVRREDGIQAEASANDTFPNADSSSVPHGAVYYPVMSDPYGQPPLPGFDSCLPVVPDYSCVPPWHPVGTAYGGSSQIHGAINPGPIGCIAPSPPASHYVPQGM
# How it was run: (§1)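 In triplicate, 495 µg of HEK293T lysate per sample was incubated with fragment at 200 µM or vehicle for 3 h. Biotin-Ahx-Ub-VS was then added to 0.5 µM final for 1 h, and labelled DUBs were captured with NeutrAvidin, digested with LysC and trypsin, and measured by diaPASEF LC-MS/MS. Data are average log2 fragment/vehicle ratios by unpaired t-test from global-median-normalised Spectronaut label-free quantities, restricted to proteins with ≥2 unique peptides.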
# ATXN3 = ATXN3 (UniProt P54252)
# Chain of ATXN3 (P54252 whole entry): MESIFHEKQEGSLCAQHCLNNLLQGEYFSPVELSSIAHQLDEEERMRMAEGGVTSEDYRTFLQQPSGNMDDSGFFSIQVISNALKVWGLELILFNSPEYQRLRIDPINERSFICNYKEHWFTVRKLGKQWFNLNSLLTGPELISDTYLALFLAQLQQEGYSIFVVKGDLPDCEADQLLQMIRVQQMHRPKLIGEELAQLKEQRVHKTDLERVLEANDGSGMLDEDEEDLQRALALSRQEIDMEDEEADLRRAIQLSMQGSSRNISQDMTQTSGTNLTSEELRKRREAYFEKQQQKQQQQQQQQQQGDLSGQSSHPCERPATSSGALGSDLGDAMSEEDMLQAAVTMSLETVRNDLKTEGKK
# How it was run: as §1
# BAP1 = molecular target: T2, BAP1 (UniProt Q92560)
# T2 sequence (whole entry): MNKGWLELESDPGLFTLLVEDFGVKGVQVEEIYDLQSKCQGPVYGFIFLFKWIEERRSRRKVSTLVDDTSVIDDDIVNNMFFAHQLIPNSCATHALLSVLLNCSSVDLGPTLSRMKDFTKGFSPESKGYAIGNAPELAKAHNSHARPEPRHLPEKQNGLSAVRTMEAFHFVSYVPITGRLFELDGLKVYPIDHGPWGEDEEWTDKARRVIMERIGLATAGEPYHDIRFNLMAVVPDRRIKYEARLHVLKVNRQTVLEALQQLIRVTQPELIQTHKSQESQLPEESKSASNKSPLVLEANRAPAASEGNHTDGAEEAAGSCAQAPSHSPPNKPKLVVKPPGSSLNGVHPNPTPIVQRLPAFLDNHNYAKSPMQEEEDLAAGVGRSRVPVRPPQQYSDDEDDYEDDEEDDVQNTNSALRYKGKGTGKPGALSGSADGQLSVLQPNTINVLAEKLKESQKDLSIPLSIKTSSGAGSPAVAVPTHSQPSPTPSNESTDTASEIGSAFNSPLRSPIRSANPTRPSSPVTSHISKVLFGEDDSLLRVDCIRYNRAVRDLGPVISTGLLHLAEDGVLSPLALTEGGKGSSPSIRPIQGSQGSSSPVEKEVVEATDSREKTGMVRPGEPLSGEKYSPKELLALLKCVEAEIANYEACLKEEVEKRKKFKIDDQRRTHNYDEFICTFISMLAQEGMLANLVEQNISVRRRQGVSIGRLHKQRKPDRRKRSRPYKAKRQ
# How it was run: as §1
# EIF3F = EIF3F (UniProt O00303)
# Chain of EIF3F (O00303 whole entry): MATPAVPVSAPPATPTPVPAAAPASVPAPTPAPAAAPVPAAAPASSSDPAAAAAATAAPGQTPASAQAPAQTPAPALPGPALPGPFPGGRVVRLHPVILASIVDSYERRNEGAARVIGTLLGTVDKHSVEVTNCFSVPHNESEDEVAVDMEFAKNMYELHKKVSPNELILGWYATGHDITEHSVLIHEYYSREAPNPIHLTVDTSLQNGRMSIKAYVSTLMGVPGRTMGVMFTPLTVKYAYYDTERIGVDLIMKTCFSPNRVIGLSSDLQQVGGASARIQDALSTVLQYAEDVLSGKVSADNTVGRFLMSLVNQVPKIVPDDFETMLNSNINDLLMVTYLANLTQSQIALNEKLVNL
# How it was run: as §1
# EIF3H = EIF3H (UniProt O15372)
# Chain of EIF3H (O15372 whole entry): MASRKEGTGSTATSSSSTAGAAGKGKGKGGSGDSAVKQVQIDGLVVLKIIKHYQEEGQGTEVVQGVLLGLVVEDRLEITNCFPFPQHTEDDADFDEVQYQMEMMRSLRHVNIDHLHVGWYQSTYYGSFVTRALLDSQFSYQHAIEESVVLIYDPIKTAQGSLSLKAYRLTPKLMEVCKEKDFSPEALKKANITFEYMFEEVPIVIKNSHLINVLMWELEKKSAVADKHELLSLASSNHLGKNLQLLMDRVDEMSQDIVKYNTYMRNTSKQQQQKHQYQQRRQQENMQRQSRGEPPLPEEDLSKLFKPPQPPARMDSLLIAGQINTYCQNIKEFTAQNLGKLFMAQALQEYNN
# How it was run: as §1
# FAM105A = molecular target: T3, FAM105A (UniProt Q9NUU6)
# T3 sequence (whole entry): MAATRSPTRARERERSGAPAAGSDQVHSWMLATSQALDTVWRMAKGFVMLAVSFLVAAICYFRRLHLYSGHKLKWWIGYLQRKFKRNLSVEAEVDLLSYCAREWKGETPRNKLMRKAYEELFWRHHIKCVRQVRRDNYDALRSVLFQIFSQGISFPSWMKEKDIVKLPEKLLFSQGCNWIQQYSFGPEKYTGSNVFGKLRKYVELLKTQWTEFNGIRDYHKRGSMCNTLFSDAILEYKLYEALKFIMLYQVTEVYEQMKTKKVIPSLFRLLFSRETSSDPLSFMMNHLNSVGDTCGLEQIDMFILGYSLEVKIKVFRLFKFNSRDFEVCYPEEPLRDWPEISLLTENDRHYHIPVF
# How it was run: as §1
# OTUB1 = OTUB1 (UniProt Q96FW1)
# Chain of OTUB1 (Q96FW1 whole entry): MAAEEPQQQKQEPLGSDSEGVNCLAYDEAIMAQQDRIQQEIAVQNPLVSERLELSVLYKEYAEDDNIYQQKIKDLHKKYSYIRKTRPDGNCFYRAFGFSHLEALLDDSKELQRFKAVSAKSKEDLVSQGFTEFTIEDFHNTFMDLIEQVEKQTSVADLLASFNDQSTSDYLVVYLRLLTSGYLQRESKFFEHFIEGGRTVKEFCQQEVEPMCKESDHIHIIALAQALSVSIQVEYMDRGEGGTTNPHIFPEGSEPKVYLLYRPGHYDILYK
# How it was run: as §1
# OTUD4 = molecular target: T4, OTUD4 (UniProt Q01804)
# T4 sequence (whole entry): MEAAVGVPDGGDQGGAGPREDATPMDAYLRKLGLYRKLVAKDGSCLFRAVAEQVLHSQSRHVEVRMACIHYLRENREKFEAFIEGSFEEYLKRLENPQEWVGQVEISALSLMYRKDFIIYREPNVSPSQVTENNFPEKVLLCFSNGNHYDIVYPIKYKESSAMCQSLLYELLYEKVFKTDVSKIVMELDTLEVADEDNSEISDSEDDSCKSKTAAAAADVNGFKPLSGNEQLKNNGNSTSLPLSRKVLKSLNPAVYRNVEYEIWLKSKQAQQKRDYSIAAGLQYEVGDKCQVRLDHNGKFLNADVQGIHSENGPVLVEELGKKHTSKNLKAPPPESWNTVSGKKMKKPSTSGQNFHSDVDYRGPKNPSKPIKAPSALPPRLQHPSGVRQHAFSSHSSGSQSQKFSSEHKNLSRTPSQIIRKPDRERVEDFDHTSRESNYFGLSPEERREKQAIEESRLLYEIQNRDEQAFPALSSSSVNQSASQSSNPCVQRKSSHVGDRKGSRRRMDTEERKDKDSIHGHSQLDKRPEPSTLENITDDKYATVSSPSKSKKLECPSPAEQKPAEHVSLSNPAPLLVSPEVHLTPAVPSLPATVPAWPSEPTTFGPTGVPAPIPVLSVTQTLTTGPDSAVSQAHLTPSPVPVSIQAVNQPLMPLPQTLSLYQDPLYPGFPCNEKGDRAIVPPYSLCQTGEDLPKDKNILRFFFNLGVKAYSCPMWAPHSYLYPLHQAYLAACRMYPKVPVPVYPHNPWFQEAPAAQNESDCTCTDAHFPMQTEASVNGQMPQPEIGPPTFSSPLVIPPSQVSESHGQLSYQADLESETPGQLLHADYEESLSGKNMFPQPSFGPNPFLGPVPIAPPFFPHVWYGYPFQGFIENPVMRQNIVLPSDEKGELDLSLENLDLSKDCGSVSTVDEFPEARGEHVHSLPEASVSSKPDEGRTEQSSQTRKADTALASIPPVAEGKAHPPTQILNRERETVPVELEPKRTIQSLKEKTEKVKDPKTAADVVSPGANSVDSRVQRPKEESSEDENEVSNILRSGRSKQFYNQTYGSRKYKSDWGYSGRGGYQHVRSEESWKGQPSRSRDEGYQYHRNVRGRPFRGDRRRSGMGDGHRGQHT
# How it was run: as §1
# OTUD5 = molecular target: T5, OTUD5 (UniProt Q96G74)
# T5 sequence (whole entry): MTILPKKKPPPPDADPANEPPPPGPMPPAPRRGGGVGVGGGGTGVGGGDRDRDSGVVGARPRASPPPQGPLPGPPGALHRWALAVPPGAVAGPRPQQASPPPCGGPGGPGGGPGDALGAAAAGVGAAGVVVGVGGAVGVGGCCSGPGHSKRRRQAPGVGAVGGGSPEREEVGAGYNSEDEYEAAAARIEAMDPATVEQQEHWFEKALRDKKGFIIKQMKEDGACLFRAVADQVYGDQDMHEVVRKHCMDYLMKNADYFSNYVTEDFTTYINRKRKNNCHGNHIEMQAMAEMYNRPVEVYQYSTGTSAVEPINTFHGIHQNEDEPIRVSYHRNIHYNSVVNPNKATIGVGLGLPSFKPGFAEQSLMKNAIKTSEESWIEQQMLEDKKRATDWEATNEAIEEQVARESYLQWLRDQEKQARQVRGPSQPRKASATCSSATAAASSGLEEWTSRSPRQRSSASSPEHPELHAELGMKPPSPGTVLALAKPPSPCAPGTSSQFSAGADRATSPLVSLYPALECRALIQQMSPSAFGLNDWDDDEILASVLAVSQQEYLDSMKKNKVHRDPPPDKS
# How it was run: as §1
smiles,measurement,setting,value
Cc1ccn2cc(CNC(=O)CCl)nc2c1.Cl,log2 ratio of Biotin-Ahx-Ub-VS probe labelling,ALG13,0.193
same,log2 ratio of Biotin-Ahx-Ub-VS probe labelling,ATXN3,-0.103
same,log2 ratio of Biotin-Ahx-Ub-VS probe labelling,BAP1,-1.14 (active)
same,log2 ratio of Biotin-Ahx-Ub-VS probe labelling,EIF3F,-0.185
same,log2 ratio of Biotin-Ahx-Ub-VS probe labelling,EIF3H,0.253
same,log2 ratio of Biotin-Ahx-Ub-VS probe labelling,FAM105A,0.254
same,log2 ratio of Biotin-Ahx-Ub-VS probe labelling,OTUB1,0.0771
same,log2 ratio of Biotin-Ahx-Ub-VS probe labelling,OTUD4,-0.505
same,log2 ratio of Biotin-Ahx-Ub-VS probe labelling,OTUD5,-0.214
